Assay outcomes: PubChem, National Center for Advancing Translational Sciences (NCATS)
This is a sample that favours compounds with a hit; in the whole collection about 3.9% have one here.
D1 PAM = enhances dopamine response at the human D1 receptor. actives 0.036% (n = 360,000). potentiation, % at 10 µM. HEK293 TREx D1 cells, calcium flux, dopamine EC20 potentiation. P21728; in the data active = potentiation above about 30%; note: 0% is about no effect
USP2a block = USP2a (human) protease inhibition; USP2 core, Ub-CHOP2 coupled fluorogenic reporter, 485/531; Potency, µM (highest dose often 38.3 µM), without a hit: at the highest dose activity change, negative = inhibition, actives largely listed as inhibitors; actives 0.01% (n = 330,000);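 note: potency is the fitted concentration of half-maximal effect; plate controls were DMSO wells for no effect and full inhibition by NEM control for full effect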
Target sequence (O75604 whole entry, looked up): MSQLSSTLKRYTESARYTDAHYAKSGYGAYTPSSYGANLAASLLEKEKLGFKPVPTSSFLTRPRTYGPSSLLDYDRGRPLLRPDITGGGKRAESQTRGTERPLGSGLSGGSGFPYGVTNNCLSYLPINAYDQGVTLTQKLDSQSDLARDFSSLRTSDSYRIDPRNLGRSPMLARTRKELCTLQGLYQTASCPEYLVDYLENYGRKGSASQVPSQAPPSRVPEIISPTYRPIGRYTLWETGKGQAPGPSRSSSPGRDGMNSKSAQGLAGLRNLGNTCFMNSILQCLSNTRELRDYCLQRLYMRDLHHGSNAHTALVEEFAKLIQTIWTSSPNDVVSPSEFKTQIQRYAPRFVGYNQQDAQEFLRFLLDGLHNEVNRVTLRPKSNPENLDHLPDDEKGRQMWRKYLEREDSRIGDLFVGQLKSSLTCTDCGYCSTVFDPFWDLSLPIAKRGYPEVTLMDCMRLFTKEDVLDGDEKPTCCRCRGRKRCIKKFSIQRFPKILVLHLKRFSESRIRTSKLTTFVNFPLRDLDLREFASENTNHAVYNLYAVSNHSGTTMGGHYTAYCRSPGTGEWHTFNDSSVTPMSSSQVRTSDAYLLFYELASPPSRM
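Cell-free coupled assay: 10nM USP2 core preincubated 30min RT with compound in Tris-HCl pH 8.0/CaCl2/CHAPS buffer, then 25nM Ub-CHOP2 and 25nM reporter substrate; fluorescence (Ex 485/Em 531) read after 60min RT, normalized to NEM inhibition, concentration-response curves fitted.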
D1 agonist = agonists of human D1 dopamine receptor. HEK293 T-REx D1 cells, calcium flux, agonist mode. activation, % at 2 µM. actives 1% (n = 360,000). AID 504660; in the data active = activation above about 30%; note: 0% is about no effect
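Tetracycline-induced HEK293 TREx D1 cells, force-coupled to calcium signalling, were dye-loaded with a no-wash calcium kit. Compound was pin-added after a 10 s baseline. Fluorescence was read kinetically at 1 cycle/s for 180 s, with calcium rises flagged as agonism.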
Eya2 phos inh = Eya2 (human) phosphatase inhibition; O00167; recombinant Eya2, OMFP fluorescence dephosphorylation (OMFP is methylfluorescein phosphate); Potency, µM (titrated, usually from 76.9 µM), for the others: top-dose activity, negative = inhibition, hits mostly inhibitors; actives 0.006% (n = 330,000); AID 488837; note: potency is the fitted concentration of half-maximal effect; % is set by controls: 0 for no effect and ±100 for the full control effect
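Eya2 protein (added as 0.2 uM solution) was preincubated with compound for 10 min at ambient temperature in 50 mM HEPES pH 7.5, 50 mM NaCl, 5 uM MgCl2, 0.05% BSA, 1 mM DTT. OMFP (added at 50 uM) then reacted 10 min; fluorescence read at 485/525 nm.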
D1 antagonist = blocks dopamine activation of the human D1 receptor. P21728. HEK293 TREx D1 cells, calcium flux, dopamine EC80; active compounds read low. activity change, negative = inhibition, % at 10 µM. actives 3.2% (n = 360,000); in the data active = activity change below about -30%; note: % is set by controls: 0 for no effect and ±100 for the full control effect
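Tetracycline-induced HEK293 Trex D1 cells, force-coupled to calcium, dye-loaded; compounds added and read 180 s, then EC80 dopamine added and calcium flux tracked kinetically another 180 s.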
GALK inhibitor = galactokinase (human) inhibition. P51570. Purified GALK, Kinase-Glo residual ATP luminescence. Potency, µM (highest dose often 57.5 µM), for the others: at the highest dose activity change, negative = inhibition, most hits filed as inhibitors. actives 0.007% (n = 270,000); note: potency is the fitted concentration of half-maximal effect; % is set by controls: 0 for no effect and ±100 for the full control effect
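Quantitative HTS: GALK 5 nM, ATP 35 uM, galactose 100 uM, 1 h room temperature, then luciferase-based ATP detection.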
* hit, by the source's call; . = no result shown. Unless noted, calls come from the whole dose curve; as a rule, active = well fitted inhibition curve with a large enough effect; inconclusive = small, poorly fitted or top-dose-only effect, or effect the other way; inactive = flat fitted curve, though single readings scatter.

SMILES	D1 PAM	USP2a block	D1 agonist	Eya2 phos inh	D1 antagonist	GALK inhibitor
CCOc1ccc(-n2c(=O)c3sc4ccccc4c3n(Cc3ccc(F)cc3)c2=O)cc1	-1	.	0	.	7	.
CC(=O)c1ccc(N2CCN(C(=O)Nc3ccc(F)cc3)CC2)cc1	-5	0%	14	2%	-11	-2%
Cc1ccccc1NC(=O)Cn1c(=O)n(Cc2ccccc2)c(=O)c2sc3ccccc3c21	1	.	-1	.	-37*	.
CC1=C(C(N)=O)C(c2ccc(C)cc2)n2nc(SCc3ccccc3)nc2N1 (configuration not stated)	1	.	-1	.	2	.
COc1cc(SC)ccc1C(=O)OCC(=O)NC1CCCCC1	2	1%	1	8%	-32*	2%
CCn1cc(C(=O)OCC(=O)c2cc(C)n(-c3ccc(OC(F)F)cc3)c2C)c(=O)c2ccc(C)nc21	-7	4%	1	-3%	-32*	-1%
COC(=O)c1ccc(CSc2ccc3nnc(-c4ccc(OC)cc4)n3n2)o1	-5	1%	1	-5%	8	-1%
O=C(c1ccc(-c2ccccc2)cc1)N1CCN(C(=O)c2ccco2)CC1	-1	3%	3	5%	-37*	0%
CCOC(=O)N1CCN(S(=O)(=O)c2ccc(Br)s2)CC1	-2	0%	3	-25%	-5	1%
COCCNC(=S)N1CCN(c2nc(-c3ccc(Cl)cc3)cs2)CC1	-9	1%	0	1%	-2	.
O=C(CCN1C(=O)C2C3C=CC(C4CC34)C2C1=O)Oc1ccc(Br)cc1 (configuration not stated)	-10	1%	2	2%	-62*	-4%
Cc1ccc(Nc2cc(C)nc3ccc(C)cc23)cc1	-6	-3%	4	2%	-33*	3%
O=C1CSC(=NC2CCCCC2)N1	-1	3%	1	-16%	12	0%
CCC1Oc2ccccc2N(CC(=O)NCCCN2CCN(c3ccc(OC)cc3)CC2)C1=O (configuration not stated)	-6	1%	6	-7%	-90*	2%
CC/C(C)=N/Nc1ccc(S(=O)(=O)N2CCCC2)cc1[N+](=O)[O-]	-1	1%	2	1%	-48*	0%
COc1cccc(COC(=O)c2ccc(S(=O)(=O)N3CCC(C)CC3)cc2)c1OC	-2	1%	10	-14%	2	.
O=C(Nc1ccc(Cl)c(Cl)c1)Nc1ccon1	-3	0%	26	-2%	-23	4%
Cc1ccc(Cn2c(SCc3ccc(C(=O)NC4CCCCC4)cc3)nc3ccncc32)cc1	-5	.	3	.	-16	.
O=C(Cn1cc(SCc2ccc(F)cc2)c2ccccc21)N1CCCCCC1	-4	.	5	.	-25	.
CCC(Sc1nnc(C)n2c1cc1sccc12)C(=O)Nc1ccccc1F (configuration not stated)	-3	.	2	.	-5	.
COc1ccc(N2CCN(C(=O)c3c(C)oc4ncnc(N5CCCCC5)c34)CC2)cc1	-1	.	0	.	1	.
COc1ccc(Cc2nc3ccc(C(=O)N(C)CCCN4CCOCC4)cc3o2)cc1	-3	3%	4	5%	-49*	-5%
CCn1c2ccccc2c2cc(CN3CCN(Cc4ccc(Br)cc4)CC3)ccc21	3	.	-1	.	29	.
Cc1cc2ccccn2c1C(C[N+](=O)[O-])c1ccc(N(C)C)cc1 (configuration not stated)	-2	-1%	42*	5%	1	2%
CN(Cc1ccc(OC(F)F)cc1)C(=O)c1ccc(S(=O)(=O)N(C)c2ccccc2)cc1	-6	-1%	9	-6%	-40*	.
SMILES	D1 PAM	USP2a block	D1 agonist	Eya2 phos inh	D1 antagonist	GALK inhibitor
CC(C)(O)C#Cc1ccc(C(=O)N2CCN(C(=O)c3ccco3)CC2)cc1	-1	-12%	2	2%	12	-8%
Fc1ccc(C2=NNC(=NCc3ccccc3)SC2)cc1F	-9	-8%	0	-9%	-40*	-3%
Cc1cccc(C(=O)Nc2ccc(C(=O)N/N=C/c3ccc(C)o3)cc2)c1	-9	3%	7	4%	-48*	2%
Cc1cccc(NC(=O)c2ccc(C(=O)c3ccccc3)cc2)n1	0	3%	4	6%	-35*	.
COc1cccc(OCc2cc(C(=O)N(C)C3CCOCC3)no2)c1	-10	1%	6	5%	-56*	-2%
COc1ccc(CCN2C(=O)CN(C3CCCCCC3)C(=O)C2c2ccc(OC(C)C)c(OC)c2)cc1OC (configuration not stated)	-2	.	-1	.	2	.
CN1CCN(c2ccc(Cl)cc2NC(=O)/C=C/c2ccc(F)cc2)CC1	0	-2%	7	8%	-12	-1%
O=C(NCCc1ccccc1)c1ccc(Cn2c(SCc3ccccc3)nc3cccnc32)cc1	-1	.	15	.	9	.
O=C(CCCNC(=O)c1ccc(Cl)cc1)NCc1ccccc1Cl	1	1%	0	4%	0	5%
Cc1ccc(Cl)cc1N1CCN(C(=O)c2noc3c2CCCC3)CC1	1	.	7	.	-6	.
CC(=O)NS(=O)(=O)c1cccnc1Nc1cccc(Cl)c1C	-2	-3%	1	7%	-33*	.
Cc1noc(NS(=O)(=O)c2ccc(NC(=O)C(Cl)(Cl)Cl)cc2)c1C	-1	-1%	8	18%	6	-5%
C/C(=N/NC(=O)c1cc(-c2ccc(Br)s2)[nH]n1)c1ccco1	-10	-4%	0	-13%	-46*	-1%
O=C(Nc1ccc(SC(F)F)cc1)c1ccc(F)cc1	-11	2%	12	5%	-37*	12%
O=C(NCCc1ccc(O)cc1)c1ccc(Cl)cc1	-2	2%	1	2%	-32*	.
CC1=C(C(=O)Nc2cccc(C(F)(F)F)c2)C2(CCCCCC2)OC1=O	-4	.	32*	.	-27	.
O=C(O)CCC(=O)Nc1cccc(-c2csc(-c3ccccc3)n2)c1	-1	-2%	3	1%	-34*	-2%
O=C(C1=C[C@H](c2ccc3c(c2)OCO3)C[C@H](OCCCCO)O1)N1CCOCC1	5	3%	6	16%	34	3%
CC(=O)NS(=O)(=O)c1cccnc1Nc1ccc(Cl)cc1	-5	-2%	3	4%	-2	-3%
CCC(C)NC(=O)c1ccc2nc(Cc3ccc(OC)cc3)oc2c1 (configuration not stated)	0	1%	1	4%	18	4%
